Records with an inconclusive call do not appear. Calls of active or inactive are those of the source. Unless noted, calls follow the shape of the dose curve; as a rule, active = well fitted curve in the direction sought with a large enough effect in the repeat runs; inconclusive = weak or mixed curves; inactive = no such curve, though single readings can be large; an effect the other way counts as inactive or inconclusive.
Assays:
[1] = qHTS assay to identify small molecule agonists of the estrogen receptor alpha (ER-alpha) signaling pathway in the presence of an antagonist - cell viability counter screen (AID 1259386);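 also: series mostly up to about 92 µM; cells exposed to compounds for 22 h at 37 °C before the viability read; nearly all actives have a fitted effect of over 30% in size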
How it was run: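 Fluorescent CellTiter-Fluor viability signal from VM7Luc4E2 cells, with the reagent added during the final hour of a 22hr compound exposure at 37C in the presence of 10.0nM ICI-182,780.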

[2] = biological target: Progesterone receptor (Homo sapiens) (UniProt P06401); assay: qHTS assay to identify small molecule agonists of the progesterone receptor (PR) signaling pathway (AID 1346784; calls by dose curve; also: nearly all actives have a fitted effect of over 30% in size)
How it was run: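 Agonist qHTS: compounds pinned onto 3,000 PR-UAS-bla HEK 293T cells per well in charcoal-stripped serum medium, 16hr at 37C, then beta-lactamase activity measured by LiveBLAzer FRET fluorescence after 2 hours at room temperature.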

[3] = biological target: Progesterone receptor (Homo sapiens) (UniProt P06401); assay: qHTS assay to identify small molecule antagonists of the progesterone receptor (PR) signaling pathway (AID 1346795; active = well fitted inhibition curve with a large enough effect in the signal ratio in the repeat runs, not every such curve was filed as active; the % refers to the signal ratio)
How it was run: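 Antagonist mode with agonist R5020 at 1 nM final and 16 hr incubation at 37C. Reporter was beta-lactamase driven by UAS in HEK293T (PR-UAS-bla), 2% charcoal-stripped serum; signal from LiveBLAzer FRET substrate, 2 hr at room temperature.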

[4] = qHTS assay to identify small molecule antagonists of the progesterone receptor (PR) signaling pathway - cell viability counter screen (AID 1346798); also: nearly all actives have a fitted effect of over 50% in size; also: potency is read from the fitted curve at half-maximal effect; as to activity change, negative = cytotoxicity: series mostly up to about 92 µM
How it was run: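 Cytotoxicity read as CellTiter-Glo luminescence (30 min, room temperature) in the same wells as the beta-lactamase readout. HEK293T PR-UAS-bla cells in charcoal-stripped 2% FBS received compound and R5020, then 16 h at 37C, 5% CO2.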

[5] = qHTS assay to identify small molecule agonists of the progesterone receptor (PR) signaling pathway - cell viability counter screen (AID 1346799; calls by dose curve; also: nearly all actives have a fitted effect of over 45% in size; also: potency is read from the fitted curve at half-maximal effect)
How it was run: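 Cytotoxicity measured by CellTiter-Glo luminescence (30 min, RT) in the same wells as the PR beta-lactamase agonist read. Those HEK293T cells had 16 h compound treatment at 37 C in 2% charcoal-stripped FBS medium.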

[6] = qHTS assay to identify small molecule antagonists of the TGF-beta/Smad signaling pathway - cell viability counter screen (AID 1346824); also: nearly all actives have a fitted effect of over 50% in size
How it was run: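 Cytotoxicity counter-screen run in the same wells as the beta-lactamase Smad reporter read: CellTiter-Glo luminescence after 30 min at room temperature. HEK 293T SBE-bla cells had 5 hr compound exposure at 37 C with TGF-beta1 (0.25 ng/mL stock).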

[7] = qHTS assay to identify small molecule agonists of the TGF-beta/Smad signaling pathway - cell viability counter screen (AID 1346829); also: top concentration of the series differs between compounds; nearly all actives have a fitted effect of over 45% in size
How it was run: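 Here the cytotoxicity of library compounds is measured in SBE-bla HEK 293T cells treated for 5 hr, using CellTiter-Glo added to wells already read for the beta-lactamase reporter.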

[8] = qHTS assay to identify small molecule agonists of the TGF-beta/Smad signaling pathway (AID 1346859; active = well fitted activation curve with a large enough effect in the signal ratio in the repeat runs, not every such curve was filed as active; the % refers to the signal ratio; also: series mostly up to about 77 µM)
How it was run: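 Fluorescence (ex 405 nm; em 460 and 530 nm) was read 2 h after LiveBLAzer FRET substrate at RT. The preceding compound treatment of overnight-plated SBE-bla HEK293T cells lasted 5 h at 37 C.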

[9] = biological target: Thyrotropin-releasing hormone receptor (Homo sapiens) (UniProt P34981); assay: qHTS assay to identify small molecule antagonists of the thyrotropin-releasing hormone receptor (TRHR) signaling pathway (AID 1346877; active = well fitted inhibition curve with a large enough effect in the repeat runs, not every such curve was filed as active; also: series mostly up to about 51 µM)
How it was run: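 In this cell-based calcium flux format, HEK293 cells expressing TRHR received test compound for 5 min before the agonist TRH (1 nM final). Dye loading lasted 2 h at 37 °C.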

[10] = biological target: Thyrotropin-releasing hormone receptor (Homo sapiens) (UniProt P34981); assay: qHTS assay to identify small molecule agonists of the thyrotropin-releasing hormone receptor (TRHR) signaling pathway (AID 1346891; calls by dose curve; also: series mostly up to about 58 µM)
How it was run: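 Agonist-mode intracellular calcium readout: kinetic fluorescence over 3 min at 1 s intervals after compound addition to TRHR-HEK293 cells (18 h seeded, 2 h dye-loaded at 37 C). Fifteen concentrations, triplicates.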
% is scaled to controls: 0 for no effect and ±100 for the full control effect.

Chain of Thyrotropin-releasing hormone receptor (Homo sapiens) (P34981 whole entry, looked up): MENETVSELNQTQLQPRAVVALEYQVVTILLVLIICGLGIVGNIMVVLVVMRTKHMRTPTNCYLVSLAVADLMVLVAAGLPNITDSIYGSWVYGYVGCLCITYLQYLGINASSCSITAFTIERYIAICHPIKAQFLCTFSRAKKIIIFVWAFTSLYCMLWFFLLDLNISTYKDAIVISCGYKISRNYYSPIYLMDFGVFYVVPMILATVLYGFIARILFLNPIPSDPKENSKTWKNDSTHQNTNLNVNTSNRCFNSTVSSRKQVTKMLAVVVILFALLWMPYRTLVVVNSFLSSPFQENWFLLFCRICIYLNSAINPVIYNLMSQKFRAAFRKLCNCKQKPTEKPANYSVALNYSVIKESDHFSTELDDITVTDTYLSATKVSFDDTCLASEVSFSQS
Chain of Progesterone receptor (Homo sapiens) (P06401 whole entry, looked up): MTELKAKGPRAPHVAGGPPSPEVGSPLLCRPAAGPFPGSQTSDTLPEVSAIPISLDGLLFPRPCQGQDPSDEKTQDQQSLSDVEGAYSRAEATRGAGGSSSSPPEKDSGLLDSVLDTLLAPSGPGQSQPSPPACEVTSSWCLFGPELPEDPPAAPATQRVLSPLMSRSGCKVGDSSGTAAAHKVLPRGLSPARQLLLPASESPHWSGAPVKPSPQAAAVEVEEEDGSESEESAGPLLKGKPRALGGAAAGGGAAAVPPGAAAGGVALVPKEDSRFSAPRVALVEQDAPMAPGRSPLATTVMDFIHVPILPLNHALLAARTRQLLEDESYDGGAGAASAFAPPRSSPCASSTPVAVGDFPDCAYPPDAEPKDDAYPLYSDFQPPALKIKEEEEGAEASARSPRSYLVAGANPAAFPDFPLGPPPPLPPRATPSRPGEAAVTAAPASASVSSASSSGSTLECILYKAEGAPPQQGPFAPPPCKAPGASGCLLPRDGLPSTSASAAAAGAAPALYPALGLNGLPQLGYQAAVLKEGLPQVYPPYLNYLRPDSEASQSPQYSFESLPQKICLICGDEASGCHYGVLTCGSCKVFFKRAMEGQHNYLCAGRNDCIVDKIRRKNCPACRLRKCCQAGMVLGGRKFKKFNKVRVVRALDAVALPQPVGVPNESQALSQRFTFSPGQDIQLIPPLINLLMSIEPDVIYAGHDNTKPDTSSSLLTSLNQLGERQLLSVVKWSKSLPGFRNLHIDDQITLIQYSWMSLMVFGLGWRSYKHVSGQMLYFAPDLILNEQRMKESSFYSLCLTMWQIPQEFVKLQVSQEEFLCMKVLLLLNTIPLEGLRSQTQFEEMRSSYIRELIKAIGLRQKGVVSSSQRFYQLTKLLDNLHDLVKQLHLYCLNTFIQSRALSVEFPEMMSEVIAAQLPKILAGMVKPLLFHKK

CCC(C)(CCC(C)C)C(=O)O (configuration not stated)
inactive: Potency [1] | Potency [2] | Potency [3] | Potency [4] | Potency [5] | outcome [6] | outcome [7] | outcome [8]

C=C(C)C(=O)OCc1ccccc1
active: Potency [4] 30.6 µM | Potency [5] 48.6 µM
inactive: Potency [1] | Potency [2] | Potency [3] | outcome [6] | outcome [7] | outcome [8]

CCCC/C=C/C=C\C=O
inactive: Potency [1] | Potency [2] | Potency [3] | Potency [4] | Potency [5] | outcome [6] | outcome [7]

CC(C)N(c1ccccc1)C(C)C
inactive: Potency [1] | Potency [2] | Potency [3] | Potency [4] | Potency [5] | outcome [6] | outcome [7] | outcome [8]

O=Cc1ccc(Cl)c(Cl)c1
inactive: Potency [1] | Potency [2] | Potency [3] | Potency [4] | Potency [5] | outcome [6] | outcome [7] | outcome [8]

Oc1cn2c(n1)Nc1ccc(Cl)c(Cl)c1C2
inactive: activity change, negative = cytotoxicity [1] 5.64% [at 19 µM] | activation [2] -0.586% [at 19 µM] | activity change, negative = inhibition [3] 2.35% [at 18.9 µM] | activity change, negative = cytotoxicity [4] 6.36% [at 18.9 µM] | activity change, negative = cytotoxicity [5] 10.9% [at 19 µM] | viability change, negative = cytotoxic [6] 8.57% [at 15.8 µM] | activity change, negative = cytotoxicity [7] -0.153% [at 15.8 µM] | activation [8] -0.288% [at 15.8 µM]

CN(C)C(=O)CNC(=O)Cc1ccccc1
inactive: Potency [1] | Potency [2] | Potency [3] | Potency [4] | Potency [5] | outcome [6] | outcome [7] | outcome [8]

CC1=CCC(C(C)C)=CC1
inactive: Potency [1] | Potency [2] | Potency [3] | Potency [4] | Potency [5] | outcome [6] | outcome [7] | outcome [8]

C=COCCOCCOCCOC=C
inactive: Potency [1] | Potency [2] | Potency [3] | Potency [4] | Potency [5] | outcome [6] | outcome [7] | outcome [8] | outcome [9] | outcome [10]

CNC(=O)[C@H]1O[C@@H](n2cnc3c(NCc4cc(Cl)ccc4OCc4cc(C)no4)ncnc32)[C@H](O)[C@@H]1N
inactive: Potency [1] | Potency [2] | Potency [3] | Potency [4] | Potency [5] | outcome [6] | outcome [7] | outcome [8] | outcome [9] | outcome [10]

O=S(=O)(O)c1ccc2cc(O)c(S(=O)(=O)O)cc2c1
inactive: Potency [1] | Potency [2] | Potency [3] | Potency [4] | Potency [5] | outcome [6] | outcome [7] | outcome [8]

CCOC(=O)/C=C/c1ccccc1
inactive: Potency [1] | Potency [2] | Potency [3] | Potency [4] | Potency [5] | outcome [6] | outcome [7] | outcome [8] | outcome [9] | outcome [10]

CC(=O)c1sc(C)nc1C
inactive: Potency [1] | Potency [2] | Potency [3] | Potency [4] | Potency [5] | outcome [6] | outcome [7] | outcome [8] | outcome [9] | outcome [10]

COc1ccc(Br)c(C)c1
inactive: Potency [1] | Potency [2] | Potency [3] | Potency [4] | Potency [5] | outcome [6] | outcome [7] | outcome [8] | outcome [9] | outcome [10]

Cc1ccc2ccc(Cl)cc2n1
inactive: Potency [1] | Potency [2] | Potency [3] | Potency [4] | Potency [5] | outcome [6] | outcome [7] | outcome [8]

CC(C)=CCOC(=O)c1ccccc1
inactive: Potency [1] | Potency [2] | Potency [3] | Potency [4] | Potency [5] | outcome [6] | outcome [7] | outcome [8] | outcome [9] | outcome [10]

CC[C@H](C)C(=O)O[C@H]1C[C@H](O)C=C2C=C[C@H](C)[C@H](CC[C@@H](O)C[C@@H](O)CC(=O)O)[C@H]21
inactive: Potency [1] | Potency [2] | Potency [3] | Potency [4] | Potency [5] | outcome [6] | outcome [7] | outcome [8]

COc1ccc(OC)c(Cl)c1
inactive: Potency [1] | Potency [2] | Potency [3] | Potency [4] | Potency [5] | outcome [6] | outcome [7] | outcome [8] | outcome [9] | outcome [10]

CCCCNc1ccc(C(=O)OCCN(C)C)cc1
inactive: Potency [1] | Potency [2] | Potency [3] | Potency [4] | Potency [5] | outcome [6] | outcome [7] | outcome [8] | outcome [9] | outcome [10]

NS(=O)(=O)c1ccc(NC(=O)CCC(=O)O)cc1
inactive: Potency [1] | Potency [2] | Potency [3] | Potency [4] | Potency [5] | outcome [6] | outcome [7] | outcome [8]

CN(C)CCOCCO
inactive: Potency [1] | Potency [2] | Potency [3] | Potency [4] | Potency [5] | outcome [6] | outcome [7] | outcome [8] | outcome [9] | outcome [10]

CC(C)c1ccc2cc(C(C)C)ccc2c1
inactive: Potency [1] | Potency [2] | Potency [3] | Potency [4] | Potency [5] | outcome [6] | outcome [7] | outcome [8] | outcome [9] | outcome [10]

CCCOC(=O)C(C)O (configuration not stated)
inactive: Potency [1] | Potency [2] | Potency [3] | Potency [4] | Potency [5] | outcome [6] | outcome [7] | outcome [8] | outcome [9] | outcome [10]

Cc1ccccc1OCC(O)CO (configuration not stated)
inactive: Potency [1] | Potency [2] | Potency [3] | Potency [4] | Potency [5] | outcome [6] | outcome [7] | outcome [8]

CCn1ccc(NS(=O)(=O)c2ccc(N)cc2)nc1=O
inactive: Potency [1] | Potency [2] | Potency [3] | Potency [4] | Potency [5] | outcome [6] | outcome [7] | outcome [8]

C[Si](C)(C)C
inactive: Potency [1] | Potency [2] | Potency [3] | Potency [4] | Potency [5] | outcome [6] | outcome [7] | outcome [8]

CC(C)CCCC(C)(C)O
inactive: Potency [1] | Potency [2] | Potency [3] | Potency [4] | Potency [5] | outcome [6] | outcome [7] | outcome [8]

Source: PubChem BioAssay (Tox21)
